Assay results published in the supplement of paper PMC10011410.
± gives the standard deviation of the averaged measurements.

System: AmpC beta-lactamase (E. coli)
Assay: AmpC inhibition relative to DMSO; higher = more inhibition
Protocol: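 Aggregation counter-screen: inhibition of E. coli AmpC beta-lactamase (5 nM, nitrocefin substrate, 50 mM sodium phosphate pH 7.0, RT, 5 min) by KAT inhibitors at 4, 11, 33 and 100 uM, with or without 0.01% Triton X-100. Percent inhibition is relative to DMSO controls. Four technical replicates.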

[1] = 4 µM, detergent: 0.01% Triton X-100
[2] = 11 µM, detergent: 0.01% Triton X-100
[3] = 33 µM, detergent: 0.01% Triton X-100
[4] = 100 µM, detergent: 0.01% Triton X-100
[5] = 100 µM, detergent: no detergent

SMILES | AmpC inhibition [1] [%] | AmpC inhibition (4 µM, detergent: no detergent) [%] | AmpC inhibition [2] [%] | AmpC inhibition (11 µM, detergent: no detergent) [%] | AmpC inhibition [3] [%] | AmpC inhibition (33 µM, detergent: no detergent) [%] | AmpC inhibition [4] [%] | AmpC inhibition [5] [%]
O=C(OCC)/C(C(OCC)=O)=C\CCCCCCCCCCCCCC | 5.31 ± 3.4 | -0.349 ± 2.3 | 1.25 ± 19 | 41.5 ± 10 | 6.47 ± 3.7 | 50.3 ± 16 | 1.39 ± 4.3 | 86.8 ± 6.6
COC1=CC=C(S(=O)(O/N=C2C=C(C(C(C)=C\2)=O)C)=O)C=C1 | 2.45 ± 1.2 | -3.63 ± 5.6 | 6.48 ± 2.3 | 3.85 ± 1.5 | 6.35 ± 3.8 | 0.996 ± 9.5 | 8.37 ± 3.3 | -1.7 ± 3.7
CCCCCCCCCCCCCCCc1cccc(O)c1C(=O)O | 6.97 ± 5.3 | 25.7 ± 18 | 6.87 ± 8.5 | 97.15 ± 0.48 | 5.05 ± 6.1 | 100 ± 3.9 | 7.84 ± 4 | 99.49 ± 0.71
Cl.Cl.O=C(O)Cn1nnc(-c2ccc(CN(CCCCOc3ccc(CN4CCCC4)cc3)CCc3ccccc3)cc2)n1 | 7.51 ± 5.3 | -18.8 ± 5 | 6.13 ± 8.3 | -17.6 ± 4.2 | 3.69 ± 2.6 | -26.9 ± 12 | 11 ± 6.5 | 5.89 ± 17
O=C1C(Cl)=C(NCCN2CCOCC2)C(=O)c2ncccc21 | 8.96 ± 3 | 0.538 ± 7 | 5.66 ± 0.9 | 0.224 ± 2.9 | 5.99 ± 7.4 | -1.42 ± 2.1 | 6.05 ± 2 | -4.13 ± 5.6
